Compound activity deposited in PubChem BioAssay by National Center for Advancing Translational Sciences (NCATS).
In the library only some 1.3% were active in any assay of this set; here they are far more common.
Pin1 inh – qHTS Assay to Find Inhibitors of Pin1 | Peptidyl-prolyl cis-trans isomerase NIMA-interacting 1 (Homo sapiens), Q13526 | Pin1 FP peptide displacement, HiFluor488, 10 min | Potency, µM (highest dose often 115 µM), inactives show at the highest dose activity, negative = inhibition, usual class: inhibitors | 0.009% of 390,000 active; active = well fitted inhibition curve with a large enough effect in the polarisation, with a control signal flat, not every such curve was filed as active; inconclusive = small, poorly fitted or top-dose-only effect, or effect the other way, or a change in a side signal; inactive = no such curve, though single readings can be large or run the other way; the % refers to the polarisation; also: potency is read from the fitted curve at half-maximal effect; % is scaled to controls: 0 for no effect and ±100 for the full control effect
PGK inhibitor – qHTS Assay to Find Inhibitors of Phosphoglycerate Kinase; 0.043% of 380,000 active; Phosphoglycerate kinase, glycosomal (Trypanosoma brucei brucei), P07378; PGK/GAPDH coupled, Kinase-Glo luminescence, 60 min; Potency, µM (highest dose often 57.5 µM), without a hit: at the highest dose activity change, negative = inhibition, hits mostly inhibitors; also: potency is read from the fitted curve at half-maximal effect; % is scaled to controls: 0 for no effect and ±100 for the full control effect; nearly all actives have a fitted effect of over 60% in size
Target sequence (P07378 whole entry, looked up): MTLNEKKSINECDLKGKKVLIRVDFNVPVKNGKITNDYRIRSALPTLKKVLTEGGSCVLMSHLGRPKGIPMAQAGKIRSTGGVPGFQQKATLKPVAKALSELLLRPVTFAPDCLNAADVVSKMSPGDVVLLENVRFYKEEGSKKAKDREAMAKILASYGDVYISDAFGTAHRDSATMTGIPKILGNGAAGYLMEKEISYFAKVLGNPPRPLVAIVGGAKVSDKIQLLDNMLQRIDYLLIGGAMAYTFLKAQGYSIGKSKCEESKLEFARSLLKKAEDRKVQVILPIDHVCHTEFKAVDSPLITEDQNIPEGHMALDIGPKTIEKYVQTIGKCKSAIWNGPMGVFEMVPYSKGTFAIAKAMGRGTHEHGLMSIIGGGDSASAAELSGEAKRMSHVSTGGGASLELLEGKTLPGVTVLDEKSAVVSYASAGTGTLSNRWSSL
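Recombinant glycosomal PGK reaction used 1,3-bisphosphoglycerate generated in-well by GAPDH (100nM final) in 100mM TEA pH 7.6, 5mM MgCl2, 0.01% Tween-20. After 60 minutes at room temperature, ATP was read by Kinase-Glo Plus luminescence end-point.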
WRN helicase inh-1 – qHTS for Inhibitors of WRN Helicase. Bifunctional 3'-5' exonuclease/ATP-dependent helicase WRN (Homo sapiens), Q14191. WRN helicase unwinding, fluorescent forked duplex, kinetic. Potency, µM (doses to about 114 µM), inactives show at the top dose activity change, negative = inhibition, actives largely listed as inhibitors. 0.46% of 360,000 active. AID 651768, 2012; also: potency is read from the fitted curve at half-maximal effect; % is scaled to controls: 0 for no effect and ±100 for the full control effect; nearly all actives have a fitted effect of over 55% in size
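Kinetic fluorescence helicase assay: unwinding of a quenched forked DNA duplex (100 nM final) with 2 mM ATP final raises red fluorescence (525/598 nm). Compounds sat 15 min at room temperature with 20 nM WRN beforehand.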
PI5P4K alpha inh – qHTS for Inhibitors of phosphatidylinositol 5-phosphate 4-kinase (PI5P4K); Phosphatidylinositol 5-phosphate 4-kinase type-2 alpha (Homo sapiens), P48426; PI5P4Kalpha enzyme, ADP-Glo luminescence, 60 min; stronger effect = lower value; max response, %; 1.2% of 330,000 active; active = max response of -50% or lower; inconclusive = between -30% and -50%; inactive = -30% or higher; also: value at the top dose of about 77 µM; % is scaled to controls: 0 for no effect and ±100 for the full control effect
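Enzyme plus substrate dispensed, test compounds pinned in, then ATP (5 microM final) added. After 60 min at RT, ADP-Glo reagent 1 for 45 min and reagent 2 for 30 min preceded luminescence imaging.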
FEN1 inh – qHTS Assay for the Inhibitors of Human Flap endonuclease 1 (FEN1); P39748; Recombinant FEN1 flap cleavage, fluorescence, 15 min; Potency, µM (top dose mostly 114 µM), for the others: at the highest dose activity change, negative = inhibition, actives largely listed as inhibitors; 0.35% of 390,000 active; AID 588795, 2011; also: potency is read from the fitted curve at half-maximal effect; % is scaled to controls: 0 for no effect and ±100 for the full control effect; nearly all actives have a fitted effect of over 65% in size
Target sequence (P39748 whole entry, looked up): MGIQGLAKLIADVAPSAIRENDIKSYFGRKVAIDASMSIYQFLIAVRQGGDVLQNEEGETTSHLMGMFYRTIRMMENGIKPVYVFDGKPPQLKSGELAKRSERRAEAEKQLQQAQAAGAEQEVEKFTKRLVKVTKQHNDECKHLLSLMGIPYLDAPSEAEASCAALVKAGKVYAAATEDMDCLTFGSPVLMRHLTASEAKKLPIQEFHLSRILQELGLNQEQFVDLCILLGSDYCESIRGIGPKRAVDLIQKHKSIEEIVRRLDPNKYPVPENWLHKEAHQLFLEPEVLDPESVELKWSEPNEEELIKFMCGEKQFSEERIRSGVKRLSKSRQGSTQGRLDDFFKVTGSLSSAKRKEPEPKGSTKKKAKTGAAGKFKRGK
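Concentration–response screening of FEN1 (10 nM): 15 min compound preincubation at room temperature, reaction started with 50 nM substrate and read at 0 and 15 min. Corrected, normalized data were fitted by a four-parameter Hill equation.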
GRP78 ERSR act – qHTS for Inducers of the Endoplasmic Reticulum Stress Response (ERSR) in Human Glioma: qHTS; AID 602332, 2012; Potency, µM, without a hit: at the highest dose activation, hits mostly activators; 0.02% of 420,000 active; U87-MG GRP78 promoter luciferase reporter, 16 h; also: potency is read from the fitted curve at half-maximal effect; series mostly up to about 76 µM; % of control where 0% means no effect; nearly all actives have a fitted effect of over 35% in size
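Stably transfected U87-MG human glioma cells carrying a GRP78-based luminescent sensor were seeded at 1000 cells/well, pin-dosed with compounds and incubated 16 h. Luciferase reagent was then added, and end-point luminescence was read after 10 min at room temperature.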
WRN helicase inh-2 – qHTS for Inhibitors of WRN Helicase: Confirmatory Assay for Cherry-picked Compounds. shares compounds with WRN helicase inh-1. WRN helicase DNA unwinding, fluorescence kinetic. Potency, µM (doses to about 57.1 µM), for inactives: top-dose activity, negative = inhibition, most hits filed as inhibitors. 63% of 610 active; also: potency is read from the fitted curve at half-maximal effect; nearly all actives have a fitted effect of over 65% in size
TO DNA binding – qHTS for Inhibitors of WRN Helicase: Thiazole Orange DNA Binding Counterscreen; Potency, µM (doses to about 57.1 µM), for inactives: at the highest dose activity change, negative = inhibition, most hits filed as inhibitors; AID 720499, 2013; shares compounds with WRN helicase inh-1; 10% of 610 active; thiazole orange DNA binding displacement, fluorescence;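 also: drop in dye fluorescence marks compound binding to DNA; potency is read from the fitted curve at half-maximal effect; % is scaled to controls: 0 for no effect and ±100 for the full control effect; nearly all actives have a fitted effect of over 60% in size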
BLM helicase inh – qHTS for Inhibitors of WRN Helicase: BLM Helicase Counterscreen for WRN Inhibitors. Potency, µM (doses to about 57.1 µM), for inactives: at the top dose activity change, negative = inhibition, actives largely listed as inhibitors. 60% of 610 active. shares compounds with WRN helicase inh-1. Recombinant BLM helicase DNA unwinding, red fluorescence; also: potency is read from the fitted curve at half-maximal effect; nearly all actives have a fitted effect of over 60% in size
Active calls of the source: *; i = inactive; ? = inconclusive; . = no result shown. Unless noted, calls follow the shape of the dose curve; as a rule, active = well fitted curve in the direction sought with a large enough effect; inconclusive = small, poorly fitted or top-dose-only effect, or another doubt; inactive = no such curve, though single readings can be large; an effect the other way counts as inactive or inconclusive.

SMILES	Pin1 inh	PGK inhibitor	WRN helicase inh-1	PI5P4K alpha inh	FEN1 inh	GRP78 ERSR act	WRN helicase inh-2	TO DNA binding	BLM helicase inh
O=C(NCc1cccnc1)c1cnn(-c2ncc3c(n2)-c2ccccc2CCC3)c1C1CC1	.	.	.	.	.	-3.7%	.	.	.
O=C1c2cccc3cc([N+](=O)[O-])cc(c23)C(=O)N1CC1CCCO1 (stereo not given)	-8.5%	-1.9%	-3.5%	1.3	?	-5.5%	.	.	.
O=C(CCc1ccc(O)c(O)c1)N/N=C/c1cc2c(cc1[N+](=O)[O-])OCO2	?	-19.4%	?	?	?	12.7%	21.5µM*	30.4µM*	8.57µM*
O=C(CCCN1C(=O)/C(=C/c2ccco2)SC1=S)Nc1cccc(C(=O)O)c1	?	-11.1%	35.5µM*	-59.7*	?	-4.6%	19.2µM*	-7.8%	19.2µM*
CCn1c(CSc2nc3ccccc3s2)nnc1SCC(=O)c1ccc(O)c(O)c1	?	.	?	.	-10.1%	-1.5%	1.36µM*	27.1µM*	?
C/C=C/c1ccc(OCCCNC(C)CC)c(OC)c1 (stereo not given)	1.3%	9.6%	?	6.2	-13.7%	-5.5%	2.2%	-2.5%	2.9%
CCN(CC)CCCNC(=S)N(Cc1cccnc1)Cc1cc2cccc(C)c2[nH]c1=O	2.2%	-1.8%	20.0%	0.4	-2.0%	-5.9%	.	.	.
O=C(O)c1cccc(N2C(=O)c3cc([N+](=O)[O-])cc4cc([N+](=O)[O-])cc(c34)C2=O)c1	.	25.1µM*	39.8µM*	-73.1*	20µM*	-10.9%	27.1µM*	-25.9%	?
CCn1c2ccccc2c2cc(/C=N/n3cn[nH]c3=S)ccc21	-2.0%	-10.2%	-5.3%	.	?	0.8%	.	.	.
O=C(NCC1CCCO1)c1cc(-c2ccco2)nc2ccccc12 (stereo not given)	?	-14.5%	-28.2%	?	-3.8%	-3.5%	.	.	.
NC(=O)C1CCN(c2ncc(-c3cccc(F)c3)s2)CC1	-2.9%	.	.	.	.	.	.	.	.
COc1ccc(C(=O)N/N=C/c2ccc(OC)c(COc3ccccc3)c2)cc1	24.3%	5.6%	-8.9%	-1.8	-2.6%	1.6%	.	.	.
CCCCCCC(=O)O[C@@H]1CC[C@H]2[C@@H]3CCc4cc(O)ccc4[C@H]3CC[C@]12C	.	.	.	.	.	6.7%	.	.	.
CCC[C@@H](CN1CCC[C@H]1CN1C(N)=NC[C@@H]1Cc1ccccc1)N1C[C@@H](Cc2ccccc2)N(CCCC2CCCC2)C1=N	-3.7%	-14.6%	8.3%	-18.5	-5.1%	-4.6%	.	.	.
N#C/C(=C\c1ccc(-c2ccc(C(=O)O)cc2)o1)C(=O)Nc1ccccc1C(=O)O	1.3%	-22.1%	.	.	?	1.3%	?	10.8µM*	19.2µM*
N#CC1C(=O)c2ccccc2C1c1ccccc1 (stereo not given)	-1.0%	-4.7%	12.6µM*	-17.5	0.9%	-14.0%	-13.7%	2.4%	-14.7%
COc1ccccc1-c1cc(=O)c2cc(O)ccc2o1	.	.	.	.	.	1.8%	.	.	.
NC(=S)n1[nH]c(-c2ccc([N+](=O)[O-])cc2)c(N=Nc2ccc(O)cc2)c1=O	?	-6.8%	-16.0%	-28.0	-18.7%	-4.4%	.	.	.
COC(=O)C1CCCCN1Cc1ccc2c(c1)CN(Cc1cnn(-c3ccccc3)c1)CCO2 (stereo not given)	.	.	.	.	.	-7.9%	.	.	.
CCn1c(CSc2n[nH]c(N)n2)nc2cc(C(=O)O)ccc21	?	i	89.1µM*	-10.9	-31.6%	-2.1%	24.1µM*	2.2%	24.1µM*
COc1ccc(-c2cn3cccnc3n2)cc1NC(=O)Nc1cc(C)ccc1C	?	i	.	.	-16.0%	-2.1%	15.2µM*	-7.6%	6.81µM*
CCOC(=O)C1=C(C)N=c2sc(=Cc3cc(Cl)c(OCC(=O)O)c(Cl)c3)c(=O)n2C1c1cccc(OC)c1 (stereo not given)	.	.	79.4µM*	-74.0*	.	-5.1%	30.4µM*	20.5%	?
O=C1C2C3C=CC(C2C(=O)N1c1nccs1)C1C(=O)N(c2nccs2)C(=O)C31 (stereo not given)	-5.4%	i	-11.7%	5.6	12.5%	-3.0%	.	.	.
CCn1nc(C(=O)OCC(=O)Nc2ncc(Cl)c(C)c2Cl)c2ccccc2c1=O	-14.1%	-2.0%	?	?	-6.5%	-6.1%	-28.9%	-12.0%	?
Clc1ccc(OCCN2CCCCC2)cc1Cl	2.4%	-0.1%	9.6%	4.6	0.1%	1.4%	.	.	.
SMILES	Pin1 inh	PGK inhibitor	WRN helicase inh-1	PI5P4K alpha inh	FEN1 inh	GRP78 ERSR act	WRN helicase inh-2	TO DNA binding	BLM helicase inh
CCCN1C(=O)NC2(O)C(=O)c3ccccc3C12O (stereo not given)	1.2%	i	5.3%	4.8	0.4%	-6.0%	.	.	.
COc1ccc(OC)c([C@@H]2Nc3ccc(C(=O)O)cc3[C@@H]3C=CC[C@@H]32)c1	?	-7.7%	.	.	-19.9%	-1.0%	.	.	.
Cc1cccc(CNC(=O)c2cnn(-c3nccc(-c4cccs4)n3)c2C(C)C)n1	.	.	.	.	.	-3.1%	.	.	.
O=C1c2ccccc2C(=O)N1c1cncc2ccccc12	0.3%	.	.	.	.	.	.	.	.
CSc1cc2c(s1)c1cnn(Cc3cccc(N)c3)c(=O)c1n2C	?	.	.	.	.	.	-12.2%	-7.7%	?
Nc1cccc(S(=O)(=O)N2CCN(S(=O)(=O)c3ccc4c(c3)OCCO4)CC2)c1	3.7%	.	.	.	.	.	.	.	.
COC(=O)c1sc(NC(=O)c2ccc(Cn3cc(Cl)cn3)o2)c(C#N)c1C	4.9%	-6.7%	?	?	-12.1%	-6.9%	-18.8%	-25.4%	?
